Experimental data reported in ChEMBL document CHEMBL4513216, “Probing the Open Global Health Chemical Diversity Library for Multistage-Active Starting Points for Next-Generation Antimalarials” (ACS Infect Dis, 2020).
Screen size: about 69,000 compounds; about 8,600 (12%) showed an effect of 50% or more. The list comes from a sample in which strong results are over-represented; it also holds similar structures and randomly drawn compounds.

System: Plasmodium berghei
Assay: Screen against P. berghei liver stage (PbLuc), transformed with Luciferase, at 10uM
Format: functional, HepG2
Details: tested at 10 uM

Which INHIBITION does the source give for `COC(=O)Cn1c(=O)[nH]c2cn(-c3cccc(Cl)c3)c(=O)n21` here?
The INHIBITION was 33.7%.

Which INHIBITION does the source give for `Cc1cc2cc(NC(=O)Cn3ncc(N4CCCC4)cc3=O)ccc2o1` here?
Its INHIBITION is 30.3%.

For `O=C(COc1ccc2c(c1)CCC2)N1CCCC1c1ccc[nH]1` (configuration not stated), which INHIBITION is on record?
The INHIBITION was -38.6%.

`CN1CCN(C(=O)NCCc2ccc(F)cc2)[C@H]2CS(=O)(=O)C[C@H]21` was tested. Which INHIBITION did it give?
The INHIBITION was 52.2%.

With `O=C(c1cccc(CNS(=O)(=O)c2ccc(F)cc2)c1)N1CCCC1` as the compound, how does the INHIBITION read?
Its INHIBITION is 15.6%.

How did the INHIBITION turn out when `CCS(=O)(=O)N1CCC[C@]2(C(=O)N(C)C)CN(c3ncccn3)C[C@@H]2C1` was run?
Its INHIBITION is -47.6%.

Which INHIBITION does the source give for `CNC(=O)[C@@]12CCO[C@@H]1CCN(S(=O)(=O)c1ccccc1C)C2` here?
Its INHIBITION is 6.6%.

Which INHIBITION does the source give for `COc1cc(N2CC[C@H](O)[C@@H]2Cc2cnn(C)c2)ncn1` here?
Its INHIBITION is 22.7%.

For `CC(C)OCCN1CCC(Nc2nccnc2C#N)CC1`, which INHIBITION is on record?
The INHIBITION was 33.1%.

Which INHIBITION does the source give for `Cc1nc(CN(C)Cc2nc(-c3sccc3C)oc2C)no1` here?
The INHIBITION was 56.3%.

With `Cc1ccc(C(C)NCc2c(C(C)C)nn(C)c2N2CCOCC2)o1` (configuration not stated) as the compound, how does the INHIBITION read?
The INHIBITION was 7.27%.

How did the INHIBITION turn out when `CCOc1ccccc1C(=O)NCCC(O)c1ccoc1` (configuration not stated) was run?
Its INHIBITION is 85.5%.

How did the INHIBITION turn out when `Cc1cccc(N2CCN(C(=O)NC(C)c3nncn3C)CC2)c1C` (configuration not stated) was run?
Its INHIBITION is -48.4%.

How did the INHIBITION turn out when `NC(=O)CN(C(=O)c1cccc(C(F)(F)F)c1)C1CCCC1` was run?
Its INHIBITION is -52.4%.

How did the INHIBITION turn out when `CN1C(=O)CCC12CCCN(Cc1nccs1)C2` (configuration not stated) was run?
Its INHIBITION is 59%.

`CN(C)c1ccc(C(=O)N2CCC(c3cc4ncccc4[nH]3)CC2)cc1` was tested. Which INHIBITION did it give?
The INHIBITION was 57.7%.

With `Cc1nc(C)n(CC2CCCN2CC(=O)NCCC2=CCCCC2)n1` (configuration not stated) as the compound, how does the INHIBITION read?
Its INHIBITION is 77.7%.

`CC(c1nc(C2CC2)no1)N1CCN(Cc2ccc(C#N)cc2)CC1` (configuration not stated) was tested. Which INHIBITION did it give?
The INHIBITION was 57%.

With `CN(C)Cc1nnc(C2CCN(c3ncccn3)CC2)n1C1CC1` as the compound, how does the INHIBITION read?
The INHIBITION was -12.1%.

How did the INHIBITION turn out when `CCNC(=O)CCC(=O)N1CCC(Oc2cc(C)ccc2C)CC1` was run?
The INHIBITION was 14.9%.

With `COc1cc(Cl)ccc1C(=O)N1CCCC(n2nc(C)nc2C)C1` (configuration not stated) as the compound, how does the INHIBITION read?
The INHIBITION was 19.4%.

For `CC(C)(C)c1cc(CN2C[C@@H]3CC[C@H]2CN(Cc2ccccn2)C3)n[nH]1`, which INHIBITION is on record?
The INHIBITION was -2.73%.

How did the INHIBITION turn out when `COc1cc(C(=O)O)cc(I)c1OCC(=O)NCCc1ccccc1` was run?
Its INHIBITION is 25.5%.

With `O=c1[nH]cc(Nc2ccc(Cl)cc2)c(=O)[nH]1` as the compound, how does the INHIBITION read?
Its INHIBITION is 15.4%.

Which INHIBITION does the source give for `O=C(NC[C@H]1OC[C@@H](NC2CCOCC2)[C@@H]1O)Nc1ccccc1` here?
The INHIBITION was 51%.

`Cc1cccc(CN2C[C@@H]3CC[C@H]2CN(Cc2[nH]cnc2C)C3)n1` was tested. Which INHIBITION did it give?
The INHIBITION was 58.5%.

Which INHIBITION does the source give for `Cc1ccc(CNS(=O)(=O)CCCC#N)cc1F` here?
Its INHIBITION is 58.1%.

With `Cc1oc(C(C)C)cc1C(=O)N1C[C@@H]2CC[C@H]1CN(S(=O)(=O)N(C)C)C2` as the compound, how does the INHIBITION read?
The INHIBITION was -19.5%.

`O=C(Cc1ccc2c(c1)CCO2)N1CCCC1Cn1cccn1` (configuration not stated) was tested. Which INHIBITION did it give?
Its INHIBITION is 31.6%.

With `CC[C@H](Cn1ncc2ccccc2c1=O)NC(=O)c1ccccn1` as the compound, how does the INHIBITION read?
The INHIBITION was 31.3%.

With `C[C@@H]1CN(Cc2c[nH]c(CC3CCCC3)n2)CC[C@]1(C)O` as the compound, how does the INHIBITION read?
Its INHIBITION is 15%.

Which INHIBITION does the source give for `C[C@]1(O)CCN(Cc2ncccc2F)C[C@@H]1Oc1cccc(F)c1` here?
The INHIBITION was -4.51%.

`COc1ccc2c(c1)CC(NCCCn1nc(C)nc1C)CC2` (configuration not stated) was tested. Which INHIBITION did it give?
The INHIBITION was 15.8%.

Which INHIBITION does the source give for `Cc1cccc(C)c1NCc1noc(C2CC2)n1` here?
Its INHIBITION is 36.3%.

`Cc1cccc(CN2CCc3[nH]nc(C(=O)N4CCOCC4)c3C2)n1` was tested. Which INHIBITION did it give?
Its INHIBITION is 65.9%.

With `CN(Cc1nc(C2CC2)no1)C1CCCN(c2cccnn2)C1` (configuration not stated) as the compound, how does the INHIBITION read?
Its INHIBITION is 53.5%.

Which INHIBITION does the source give for `CCc1nccn1C1CCCN(C(=O)c2ccc(-n3ccnc3)cc2)C1` (configuration not stated) here?
The INHIBITION was 33.3%.

How did the INHIBITION turn out when `CC(C)(C)c1coc([C@@H]2COCCN2Cc2c[nH]cn2)n1` was run?
The INHIBITION was 62.8%.

Which INHIBITION does the source give for `O=C1CSC(c2cccnc2)c2c(n(C3CCOCC3)[nH]c2=O)N1` (configuration not stated) here?
Its INHIBITION is 48.1%.

Which INHIBITION does the source give for `COC(=O)N1CCC(CNC(=O)C2CC2)CC1` here?
Its INHIBITION is -10.8%.

With `CS(=O)(=O)c1ccc(NCc2ccccc2)cn1` as the compound, how does the INHIBITION read?
Its INHIBITION is 27.3%.

How did the INHIBITION turn out when `N#Cc1cccc(CN2CC[C@@H]3[C@@H]2CC(=O)N3Cc2cccnc2)c1` was run?
Its INHIBITION is 22.7%.

With `COc1ccc(C(C)n2ccnc2-c2cc3n(n2)CCCNC3)cc1F` (configuration not stated) as the compound, how does the INHIBITION read?
The INHIBITION was -2.34%.

`CCN(CC)Cc1cc(=O)n2c(n1)CN(S(=O)(=O)C1CC1)CCC2` was tested. Which INHIBITION did it give?
Its INHIBITION is -3.26%.

How did the INHIBITION turn out when `CS(=O)(=O)NCC1CCCN(C(=O)Nc2ccccc2N2CCCC2)C1` (configuration not stated) was run?
The INHIBITION was -75.9%.

How did the INHIBITION turn out when `Cc1ccc(O)c(CN(CCCn2ccnc2)Cc2ccc(C)s2)c1` was run?
The INHIBITION was 79.7%.

`CCOCC(=O)N1CCc2nc(C)nc(NC(C)C)c2CC1` was tested. Which INHIBITION did it give?
The INHIBITION was 32.1%.

Which INHIBITION does the source give for `COc1cccc(CC(=O)N2CCCC(n3nc(C)cc3C)C2)c1` (configuration not stated) here?
Its INHIBITION is 5.03%.

For `CO[C@H]1CCN(Cc2cnn(C)c2)[C@@H]2CN(Cc3ccncc3)C[C@H]12`, which INHIBITION is on record?
The INHIBITION was 7.31%.

With `CN(C)Cc1ccc(C(=O)N2CCCC(COc3ccc(F)cc3)C2)o1` (configuration not stated) as the compound, how does the INHIBITION read?
Its INHIBITION is 63%.

`O=c1cc(N2CCNCC2)cnn1CCc1ccc(F)cc1` was tested. Which INHIBITION did it give?
Its INHIBITION is 32.8%.

Which INHIBITION does the source give for `Cc1cc2nc(C(C)C)cc(N3CCC(O)CC3)n2n1` here?
The INHIBITION was 11.3%.

For `COc1cc(N2CCO[C@H]3[C@@H](Oc4cccnc4)CC[C@@H]32)ncn1`, which INHIBITION is on record?
Its INHIBITION is 23.5%.

Which INHIBITION does the source give for `CCN1CCN(C(=O)COCc2cccc(OC)c2)CC1` here?
Its INHIBITION is -28.675%.

How did the INHIBITION turn out when `CC(=O)N1CCC(c2cncc(Oc3ccccc3)n2)CC1` was run?
The INHIBITION was 41.5%.

For `COc1nc(C)ccc1CNC(=O)NC(c1ncc(C)s1)C1CC1` (configuration not stated), which INHIBITION is on record?
The INHIBITION was -21.1%.

For `CC(=O)NCCN1CCC(c2cccs2)CC1`, which INHIBITION is on record?
The INHIBITION was -19.4%.

Which INHIBITION does the source give for `Cc1cc(N2CCCN(C(=O)Cc3csc(C)n3)CC2)ccn1` here?
Its INHIBITION is -13.2%.

`O=C(NCCCn1ccnc1)N1CCN(c2cccs2)CC1` was tested. Which INHIBITION did it give?
Its INHIBITION is 12.2%.

How did the INHIBITION turn out when `O=C(NCCc1nccs1)[C@H](c1ccccc1)n1cnnn1` was run?
Its INHIBITION is -20.8%.

Which INHIBITION does the source give for `CSc1ccc(C(C(=O)O)N2CCOCC2)cc1` (configuration not stated) here?
Its INHIBITION is 41.2%.

With `Cc1nc(-c2ccccc2)ccc1C(=O)N1CCn2c(C)nnc2C1` as the compound, how does the INHIBITION read?
The INHIBITION was -0.758%.

With `O=S(=O)(N1CCOCC1)N1CCc2sccc2C1` as the compound, how does the INHIBITION read?
Its INHIBITION is 76.8%.

How did the INHIBITION turn out when `CCn1c(CN(C)Cc2cnc(C)s2)nc2cc(F)ccc21` was run?
Its INHIBITION is -2.09%.

For `CC(C)(N)c1nc(C(F)F)cc(=O)[nH]1`, which INHIBITION is on record?
Its INHIBITION is -4.35%.

`Cc1ccc(CNC(=O)N2CCCC(NS(C)(=O)=O)C2)cc1` (configuration not stated) was tested. Which INHIBITION did it give?
Its INHIBITION is 9.64%.

Which INHIBITION does the source give for `CCOc1ccc(CNCc2cccnc2N(C)C)cc1` here?
Its INHIBITION is 39.7%.

`Cn1cc(C(=O)NC[C@H]2OC[C@@H]3CCN(C4CCOCC4)C[C@@H]32)cn1` was tested. Which INHIBITION did it give?
The INHIBITION was 45.8%.

For `Cc1cc(CN(C)C(=O)NCc2ccco2)no1`, which INHIBITION is on record?
The INHIBITION was 14.1%.

For `COCCNC(=O)CN(C)CCn1nc2ccccn2c1=O`, which INHIBITION is on record?
Its INHIBITION is 23.8%.

How did the INHIBITION turn out when `COCc1cnc2n1CCN(C(=O)c1oc3ccccc3c1C)C2C` (configuration not stated) was run?
Its INHIBITION is 52.1%.

For `CC(C)c1ccc(/C=C/CC(=O)NC2CCN(C(N)=O)C2)cc1` (configuration not stated), which INHIBITION is on record?
Its INHIBITION is 36.5%.

For `O=C(NCc1ccco1)[C@@H]1CCO[C@@H]2CCN(C3CCOCC3)C[C@H]21`, which INHIBITION is on record?
The INHIBITION was 11.3%.

For `CC(C)CNC(=O)CN(CC(=O)NCC(C)C)S(C)(=O)=O`, which INHIBITION is on record?
The INHIBITION was 37.4%.

With `CC(C)n1nc2c(cc1=O)CN(Cc1nnc(C3CC3)o1)CC2` as the compound, how does the INHIBITION read?
Its INHIBITION is -25.9%.

Which INHIBITION does the source give for `O=S(=O)(CC1CCCCO1)Nc1cnn(Cc2ccccc2)c1` (configuration not stated) here?
Its INHIBITION is 33.7%.

How did the INHIBITION turn out when `Cn1ncc2c1C(COCC1CC1)CN(Cc1ccoc1)C2` (configuration not stated) was run?
The INHIBITION was 35.8%.
